# Compounds with a hit are over-represented: about 7.3% of the library has one in this group of screens.
# FLuc counter – qHTS profiling assay for firefly luciferase inhibitor/activator using purifed enzyme and Km concentrations of substrates (counterscreen for miR-21 project) | Luciferin 4-monooxygenase (Photinus pyralis), P08659 | purified FLuc, Km substrates, luminescence inhibition | Potency, µM (highest dose often 57.5 µM), inactives show top-dose activity change, negative = inhibition, actives largely listed as inhibitors | 360,000 tested, 6.9% active | AID 588342, 2011;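 note: plate controls were vehicle for no effect and reference inhibitor for full effect; nearly all actives have a fitted effect of over 55% in size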
# Target sequence (P08659 whole entry, looked up): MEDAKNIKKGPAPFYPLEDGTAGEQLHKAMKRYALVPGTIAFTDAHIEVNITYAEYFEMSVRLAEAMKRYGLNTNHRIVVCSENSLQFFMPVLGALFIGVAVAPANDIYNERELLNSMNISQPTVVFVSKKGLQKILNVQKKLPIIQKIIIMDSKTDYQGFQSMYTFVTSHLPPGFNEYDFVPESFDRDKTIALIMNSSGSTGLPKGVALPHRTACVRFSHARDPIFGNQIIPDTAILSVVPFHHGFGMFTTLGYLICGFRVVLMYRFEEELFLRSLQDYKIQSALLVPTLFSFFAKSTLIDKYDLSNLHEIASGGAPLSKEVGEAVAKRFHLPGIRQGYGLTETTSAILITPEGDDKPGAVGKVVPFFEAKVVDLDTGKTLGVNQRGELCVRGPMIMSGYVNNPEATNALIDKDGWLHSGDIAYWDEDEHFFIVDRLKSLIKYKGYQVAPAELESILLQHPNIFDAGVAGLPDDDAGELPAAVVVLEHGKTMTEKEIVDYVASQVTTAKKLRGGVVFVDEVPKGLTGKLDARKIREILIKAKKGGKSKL
#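 Biochemical qHTS of compounds, final roughly 60 µM downward over six points, against 10 nM purified firefly luciferase using Km concentrations of substrates (10 uM D-luciferin, 10 uM ATP) in Tris acetate pH 7.5 buffer; luminescence output.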
# SMN2 splice up – qHTS Assay for Enhancers of SMN2 Splice Variant Expression. Potency, µM (highest dose often 46.1 µM), for the others: at the top dose activity change, positive = activation, usual class: activators. HEK293 SMN2-luciferase splicing reporter, luminescence, 30-36 h. 210,000 tested, 2.8% active. AID 1458, 2008; note: % of control where 0% means no effect; nearly all actives have a fitted effect of over 55% in size
#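 HEK293 cells carry an SMN2 minigene-luciferase reporter in which exon 7 inclusion puts luciferase in frame. Cells were seeded at 2000 cells/well, attached for 10-12 hours, then exposed to compounds for 30-36 hours at 37C before ONE-Glo luminescence.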
# ELG1 genotoxic – qHTS screen for small molecules that induce genotoxicity in human embryonic kidney (HEK293T) cells expressing luciferase-tagged ELG1 | 330,000 tested, 1.3% active | HEK293T ELG1-luciferase reporter, luminescence, 16 h | Potency, µM (highest dose often 46 µM), for the others: top-dose activity change, positive = activation, actives largely listed as activators; note: % of control where 0% means no effect; nearly all actives have a fitted effect of over 60% in size
#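 ELG1-luciferase HEK293T cells, 2,000/well; compound pinned in; 16 hr, 37 °C, 5% CO2; ONE-Glo, 30 min RT; luminescence on CCD imager.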
# Rab9 prom act – qHTS Assay for Rab9 Promoter Activators; Potency, µM (series often up to 9.22 µM), inactives show at the highest dose activation, negative = inhibition, most hits filed as activators; 320,000 tested, 2.8% active; AID 485297, 2010; Huh7 Rab9 promoter-luciferase reporter, luminescence, 24 h; note: % of control where 0% means no effect; nearly all actives have a fitted effect of over 60% in size
#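 Rab9 promoter-driven luciferase in stably transfected Huh7 cells; 1500 cells/well rested 2 h, exposed to compound in DMSO for 24 h at 37 °C, 5% CO2. Luminescence read 10 min after adding luciferase reagent at ambient temperature.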
# NPC1 prom act – qHTS Assay for NPC1 Promoter Activators | AID 485313, 2010 | Huh7 NPC1 promoter luciferase reporter, 24 h | 320,000 tested, 2.4% active | Potency, µM (top dose mostly 9.22 µM), without a hit: top-dose activation, hits mostly activators; note: % of control where 0% means no effect; nearly all actives have a fitted effect of over 60% in size
#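 Huh7 cells stably carrying NPC1 promoter–luciferase, plated in Opti-MEM with 10% FBS for 2 h, were exposed to compound in DMSO for 24 h at 37 °C; luciferase reagent was added for 10 min and luminescence read.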
# uPA surface inh – qHTS for Inhibitors of Cell Surface uPA Generation | cell surface uPA generation assay, qHTS | Potency, µM (doses to about 38.3 µM), for inactives: top-dose activity change, negative = inhibition, most hits filed as inhibitors | 330,000 tested, 0.31% active | AID 540303, 2011; active = well fitted inhibition curve with a large enough effect; inconclusive = small, poorly fitted or top-dose-only effect; inactive = no such curve, though single readings can be large or run the other way; tested in mouse RAW 264.7 cells; note: % is set by controls: 0 for no effect and ±100 for the full control effect; nearly all actives have a fitted effect of over 55% in size
# * = called active by the depositor; ? = inconclusive; · = not tested or not shown; [ ] = dose if it differs, or a comment. Unless noted, calls come from the whole dose curve; as a rule, active = well fitted curve in the direction sought with a large enough effect; inconclusive = small, poorly fitted or top-dose-only effect, or another doubt; inactive = no such curve, though single readings can be large; an effect the other way counts as inactive or inconclusive. Potency is the fitted concentration of half-maximal effect.
SMILES,FLuc counter,SMN2 splice up,ELG1 genotoxic,Rab9 prom act,NPC1 prom act,uPA surface inh
Cc1ccc(S(=O)(=O)NC(=O)Nc2cc(C(C)(C)C)on2)cc1,-2%,·,-6%,-6%,-5%,0%
Cc1ccc(-c2nc3nc4ccccc4nc3n2Cc2ccco2)cc1,11µM*,8.9µM*,2.9µM*,12%,4%,-4%
Cc1cc(Cl)ccc1OCC(=O)Nc1ccncc1,15µM*,·,?,-13%,-6%,-25%
O=C(Nc1nc(-c2cccnc2)cs1)c1ccc([N+](=O)[O-])cc1,-16%,·,-3%,-1%,1%,1%
COC(=O)c1ccccc1NC(=O)c1ccc2nccnc2c1,-16%,0%,-2%,1%,0%,-1%
Cc1cc(C)cc(-n2cccc2/C=C2/C(=N)N3C(=NC2=O)SN=C3S(C)(=O)=O)c1,13µM*,-20%,-3%,3%,-6%,5%
CCN1C(=O)c2ccc(C(=O)Nc3cccc(C(=O)O)c3)cc2C1=O,0.27µM*,·,2%,?,18%,8%
Clc1ccc(-c2nc3nc4ccccc4nc3n2Cc2ccco2)cc1,?,18µM*,23µM*,4%,0%,0%
O=C(COC(=O)c1ccc(F)c(S(=O)(=O)N2CCOCC2)c1)c1ccccc1,·,·,5%,·,·,18%
Cc1c(-c2cccc(NC(=O)Nc3ccc(Cl)cc3)c2)nc2ncccn12,11µM*,·,·,·,·,·
CC(C)(C)c1ccc(-c2nnc(SCCN3C(=O)c4ccccc4C3=O)o2)cc1,15µM*,9%,-3%,-2%,0%,2%
O=C(CC1N=C2c3ccccc3N=C(SCc3ccc(F)cc3)N2C1=O)NCc1ccco1 (configuration not stated),-17%,?,24%,-2%,-2%,-7%
CCN(C(=O)COC(=O)CNC(=O)c1sc2ccccc2c1Cl)C1CCCCC1,12µM*,·,2%,3%,-4%,0%
O=C(COC(=O)Cc1ccccc1[N+](=O)[O-])NCc1ccccc1Cl,-1%,-2%,0%,1%,1%,4%
COc1ccc(CCn2c(=O)c3cccnc3n(CC(=O)Nc3ccc(C)c(F)c3)c2=O)cc1OC,-4%,8%,·,·,·,·
CCN(CC)c1ccc(C=Nc2ccc(N(C)C)cc2)c(O)c1,8.5µM*,-1%,13µM*,15%,0%,-5%
c1ccc2nc(-c3ccncc3)ccc2c1,?,20%,?,?,?,·
O=[N+]([O-])c1cc(-c2nc(-c3ccccc3)no2)ccc1NCCc1ccccc1,4%,·,·,·,·,·
COc1cccc(/C=C2/C(=O)NN(c3ccc(Br)cc3)C2=O)c1O,1.9µM*,·,2%,-2%,-3%,4%
COc1ccc(CC2S/C(=N/N=C/c3ccccc3O)NC2=O)cc1 (configuration not stated),?,·,-8%,-2%,-2%,-5%
CCOc1ccc(NC(=O)C2CCN(c3nc4ccccc4[nH]3)CC2)cc1,6%,·,·,·,·,·
CCn1c(SCC(=O)Nc2ccccc2C(=O)OC)nnc1-c1ccc(N)cc1,3%,-19%,0%,2%,0%,·
O=C(/C=C/c1nc2ccccc2s1)N1CCCCCC1,15µM*,·,?,2µM*,3.2µM*,-11%
COc1ccc2c(c1)Cc1sc(NC(=O)c3cccnc3)nc1-2,?,-29%,-5%,15%,0%,0%
O=[N+]([O-])c1ccc2nc(N3CCCC3)sc2c1,11µM*,·,?,3.5µM*,3.2µM*,-17%
SMILES,FLuc counter,SMN2 splice up,ELG1 genotoxic,Rab9 prom act,NPC1 prom act,uPA surface inh
Cc1cc(SCC(=O)c2ccccc2)n2ncc(-c3ccccc3)c2n1,9.5µM*,·,9%,3.5µM*,5µM*,10%
O=C(c1ccccc1)c1cc(F)c(N2CCOCC2)cc1Cl,?,-10%,-6%,0%,0%,-3%
CCOC(=O)c1cnc(SCC(=O)c2ccc3c(c2)OCCO3)nc1N,21µM*,14%,4%,?,0%,8%
N#C/C(=C\c1cccc([N+](=O)[O-])c1)C(=O)Nc1cccnc1,-5%,-5%,3%,-1%,0%,6%
Oc1c(C=Nc2ccccc2Cl)[nH]c2ccccc12,?,·,?,3.5µM*,2.8µM*,-5%
COCCN1C(=S)N[C@@H](c2ccccc2)C(C(=O)OC)=C1C,-3%,·,·,-10%,0%,·
COc1cccc(CNC(=O)CCc2cn(Cc3ccccc3Cl)c3ccccc23)c1,-9%,·,·,·,·,·
COc1ccccc1C(=O)Nc1ccc(OCC(=O)N2C(C)CCCC2C)cc1 (configuration not stated),8.5µM*,·,3%,9%,1%,-13%
CCCCc1nc2cc(C(=O)N3CCC(OC)CC3)ccc2o1,?,·,13%,?,1%,8%
COc1ccc(-n2c(SCCC(C)C)nc3sc4c(c3c2=O)CC(C(C)C)OC4)cc1 (configuration not stated),-2%,-5%,·,·,·,·
CC(Oc1ccc(Cl)cc1Cl)C(=O)Nc1ccc(O)cc1 (configuration not stated),-14%,-3%,3%,-2%,5%,-3%
O=C(O)c1ccc(CNCc2ccc(Cl)cc2)s1,-9%,-2%,·,·,·,·
O=C(CS(=O)(=O)c1nc(-c2ccc(Cl)cc2)cn1-c1ccccc1)Nc1ccc(F)cc1F,21µM*,14µM*,·,·,·,·
Cc1cc(NC(=O)c2cc(C)on2)no1,-1%,10%,15%,1%,4%,·
CCC(=O)N1CCCc2cc(S(=O)(=O)N3CCC(C(=O)Nc4ccc(C#N)cc4)CC3)ccc21,-9%,·,·,·,·,·
CCOC(=O)c1ccc(N2C(=O)CC(C)(CC)CC2=O)cc1,2%,·,-1%,-8%,-2%,-6%
O=C(Nc1cccc(S(=O)(=O)Nc2ccc(Cl)cc2)c1)c1cc2c(s1)CCCC2,15µM*,-68%,-7%,1%,-3%,1%
OCCCCNCc1ccc(OCc2ccccc2)cc1,-2%,·,11%,2%,0%,6%
CC(CN1CCOCC1)OC(=O)COc1ccc(F)cc1 (configuration not stated),-1%,-2%,1%,-9%,-1%,1%
Cc1ccc(C(=O)NCC(=O)OCC(=O)c2ccc3c(c2)OCCO3)cc1C,21µM*,-6%,12%,8%,7%,5%
CCC(=O)Nc1ccc(-c2cc3ccccc3oc2=O)cc1,7.6µM*,8.9µM*,3.7µM*,?,?,1%

# Bioassay records as filed in PubChem.
